# Laboratory results from ChEMBL document CHEMBL4513146, “CO-ADD screening of Karazin Kharkiv National University (Ukraine) compounds”.
# Results with a measured potency or affinity are listed apart.
# Experiments:
# [1] = tested on: Klebsiella pneumoniae; conditions: Concentration 32 ug.mL-1;; ASSAY_TEST Inhibition of Bacterial Growth; detection method Absorption (OD600); MEDIA CAMHB; plate type 384well; NBS; CORNING #3640; time 18 hr
# [2] = tested on: Candida albicans; conditions: Concentration 32 ug.mL-1; ASSAY_TEST Inhibition of Fungal Growth; detection method Absorption (OD530)
# [3] = tested on: Cryptococcus neoformans; conditions: Concentration 32 ug.mL-1; ASSAY_TEST Inhibition of Fungal Growth; detection method Resazurin; Absorption (OD600-OD570); plate type 384well; NBS; CORNING #3640
Structure (SMILES),Inhibition [1],Inhibition [2],Inhibition [3]
CC(=O)Nc1ccc(NC(=O)CSc2nc3ccccc3n3cnnc23)cc1,2.19%,32.46%,-15.75%
Cc1nnc2ccc(S(=O)(=O)N(Cc3ccccc3F)c3cc(F)cc(F)c3)cn12,-4.61%,2.54%,-9.43%
COC(=O)c1cccc(NC(=O)Cn2nc3c(SCc4ccc(Cl)cc4)nccn3c2=O)c1,6.22%,27.78%,-15.7%
Cc1ccc(NC(=O)Cn2nc3c4cc(-c5ccc(Cl)cc5)nn4ccn3c2=O)cc1C,9.71%,6.69%,-22.86%
CCOc1ccccc1CNC(=O)CCc1nnc2ccc(-c3ccccc3)nn12,9.31%,0.83%,-22.57%
COc1ccccc1-n1ccn2c(SCc3cccc(F)c3)nnc2c1=O,7.21%,2.05%,-9.16%
CC(C)Cn1c(=O)c2sccc2n2c(=O)n(CC(=O)NC(C)(C)C)nc12,2.39%,-0.9%,-15.87%
Cc1cc(C)c(NC(=O)Cn2nc3ccc(SC(C)(C)C)nn3c2=O)c(C)c1,14.36%,2.38%,-25.26%
Cc1ccccc1Oc1nccn2c(=O)n(CC(=O)Nc3ccc(F)cc3F)nc12,11.95%,-0.38%,-8.47%
O=c1c2nn(Cc3cccc(Cl)c3)c(=O)n2ccn1-c1ccccc1,1.75%,6.73%,-10.03%
Cc1cccc(C)c1NC(=O)Cn1nc2c(SC3CCCCC3)nccn2c1=O,8.3%,20.03%,-18.68%
Cc1ccc(C)c(CSc2nnc3c(=O)n(-c4ccc(F)c(F)c4)ccn23)c1,-0.25%,0.45%,-4.36%
Cc1cc2nn(CC(=O)Nc3ccc(F)cc3)c(=O)n2c(Nc2ccccc2C)n1,4.2%,1.24%,-11.54%
CCOc1ccc(-n2ccn3c(SC(C)C(=O)Nc4ccc(OC)cc4)nnc3c2=O)cc1 (centres undefined),5.17%,4.23%,-11.44%
COc1cccc(Cn2nc3ccc(-c4ccccc4)nn3c2=O)c1,7.25%,2.39%,-3.25%
Cc1cc2nn(CC(=O)NCc3ccc4c(c3)OCO4)c(=O)n2c(Nc2ccccc2C)n1,10.7%,2.64%,-19.18%
O=C(CSc1nnc2c(=O)n(-c3ccccc3)ccn12)Nc1ccc2c(c1)OCO2,8.73%,0.46%,-18.26%
COc1ccc(N(Cc2cccc(Cl)c2)S(=O)(=O)c2ccc3nncn3c2)cc1,12.52%,3.54%,-3.69%
CC(C)c1nnc2c(SCC(=O)Nc3ccc(F)cc3F)nc3ccccc3n12,13.12%,-0.24%,-26.87%
COc1ccc(NC(=O)Cn2nc3nc(N4CCCCCC4)ccn3c2=O)cc1Cl,8.5%,2.73%,-7.14%
COc1ccc(NC(=O)CSc2nc3ccccc3n3c(C(C)C)nnc23)cc1Cl,5.17%,1.87%,-6.36%
Cc1cc2nn(CC(=O)Nc3ccc(F)c(F)c3)c(=O)n2c(Nc2ccc(C)c(F)c2)n1,13.08%,3.82%,-7.92%
COC(=O)c1ccccc1NC(=O)Cn1nc2c(Oc3cccc(OC)c3)nccn2c1=O,-16.2%,1.71%,-7.59%
COc1ccc(NC(=O)Cn2nc3c(N4CCCC4)nccn3c2=O)cc1Cl,15.87%,1.28%,-15.33%
CC(C)(C)Sc1ccc2nn(CC(=O)N3CCN(c4ccc(F)cc4)CC3)c(=O)n2n1,10%,3.9%,-8.43%
COc1ccc(NC(=O)Cn2c(=O)c3nnc(C)n3c3ccccc32)cc1Cl,11.31%,0.53%,-20.99%
CCCNC(=O)Cn1nc2nc(Nc3ccc(F)cc3)ccn2c1=O,-2.03%,-0.03%,-13.31%
CCc1ccccc1NC(=O)Cn1c(=O)c2nnc(C(C)C)n2c2ccccc21,-2.33%,1.4%,-16.86%
